For assay [1], the system named is SRPK2. Particulars: concentration: 1 μM, replicates: in singlicate; n = 1.
Assay [2] has as its system SRPK3. Particulars: concentration: 1 μM, replicates: in singlicate; n = 1.
The test system of assay [3] is STK16. Particulars: concentration: 1 μM, replicates: in singlicate; n = 1.
Assay [4] relates to STK33. Particulars: concentration: 1 μM, replicates: in singlicate; n = 1.
Assay [5] relates to STK35. Particulars: concentration: 1 μM, replicates: in singlicate; n = 1.
Assay [6] concerns STK36. Particulars: concentration: 1 μM, replicates: in singlicate; n = 1.
Assay [7] has as its system STK39. Particulars: concentration: 1 μM, replicates: in singlicate; n = 1.
The test system of assay [8] is SYK. Particulars: concentration: 1 μM, replicates: in singlicate; n = 1.
Assay [9] has as its system SgK110. Particulars: concentration: 1 μM, replicates: in singlicate; n = 1.
Assay [10] has as its system T1, TAK1.
T1 construct: gene MAP3K7
Particulars: concentration: 1 μM, replicates: in singlicate; n = 1.

Assay [11] has as its system TAOK1. Particulars: concentration: 1 μM, replicates: in singlicate; n = 1.
Assay [12] has as its system TAOK2. Particulars: concentration: 1 μM, replicates: in singlicate; n = 1.
Assay [13] relates to TAOK3. Particulars: concentration: 1 μM, replicates: in singlicate; n = 1.
For assay [14], the system named is TBK1. Particulars: concentration: 1 μM, replicates: in singlicate; n = 1.
Assay [15] relates to TEC. Particulars: concentration: 1 μM, replicates: in singlicate; n = 1.
For assay [16], the system named is TESK1. Particulars: concentration: 1 μM, replicates: in singlicate; n = 1.
In assay [17] the test system is TGFBR1. Particulars: n = 1.
Assay [18] has as its system TGFBR2. Particulars: concentration: 1 μM, replicates: in singlicate; n = 1.
The subject of assay [19] is TIE1. Particulars: concentration: 1 μM, replicates: in singlicate; n = 1.
Assay [20] relates to T2, TIE2.
T2 construct: gene TEK
Particulars: concentration: 1 μM, replicates: in singlicate; n = 1.

Where [21] appears, read: concentration: 1 μM, replicates: in singlicate.

Where two headings read alike, the source gives them in different places.
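Note: KINOMEscan kinase panel screen.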

In the case of `Cc1ccccc1-c1cc(-c2c[nH]nc2-c2ccccn2)ccn1` [GW680061], the “%Inh” value came to 3% in assay [1]; 4% in [2]; 0% in assay [3]; 0% in assay [4]; 0% in assay [5]; 0% in assay [6]. Besides, the “%Inh” value turned out to be 10% in [7]; 36% in [8]; 0% in [9]; 0% in assay [10]; 0% in assay [11]; 0% in assay [12]. In addition, the “%Inh” value in assay [13] worked out at 0%; in assay [14], 0%; in assay [15], 15%; in [16], 24%; in assay [17] (1 µM), 5%; in [18], 0%. Besides, the “%Inh” value was 6% in assay [19] and 0% in assay [20].

`CS(=O)(=O)Cc1ccc(Nc2nccc(-c3c(-c4cccc(NC(=O)C5CCCCC5)c4)nn4ncccc34)n2)cc1` [GSK350559]: the “%Inh” value was determined as 0% in assay [1]; 0% in assay [2]; 12% in assay [3]; 4% in assay [4]; 9% in assay [5]; 81% in assay [6]. Besides, the “%Inh” value was 37% in [7]; 4% in assay [8]; 0% in [9]; 2% in assay [10]; 11% in assay [11]; 0% in assay [12]. The “%Inh” value in [13] was determined as 0%; in [14] it was 29%; in [15] it was 29%; in assay [16], 10%; in [17] (setting [21]), 0%; in [18], 0%. The “%Inh” value in [19] stood at 3%; in assay [20] it was 0%.

Regarding `COC(=O)c1cccc(NC(=O)NC2CCN(c3ccnc(Nc4ccc(OC)cc4)n3)C2)c1` (stereo not shown) [GSK1379746], the “%Inh” value came to 28% in [1]; 0% in assay [2]; 8% in [3]; 0% in assay [4]; 0% in assay [5]; 0% in assay [6]. Further, the “%Inh” value worked out at 5% in [7]; 0% in assay [8]; 0% in assay [9]; 0% in assay [10]; 0% in assay [11]; 0% in assay [12]. For the same compound, the “%Inh” value in assay [13] was 0%; in assay [14], 0%; in [15], 14%; in assay [16] it was 13%; in [17] (setting [21]) it was 41%; in assay [18], 0%. The “%Inh” value in assay [19] and in assay [20] was 0% throughout.

As for `CNc1nc(-c2ccc3c(N)n[nH]c3c2)cc(N2C[C@@H](C(=O)Nc3ccccc3)CC[C@H]2C)n1` [GSK2298859], the “%Inh” value in [1] amounted to 29%; in assay [2], 0%; in assay [3], 13%; in [4], 9%; in assay [5] it was 0%; in [6], 0%. In addition, the “%Inh” value was determined as 6% in assay [7]; 16% in assay [8]; 0% in assay [9]; 0% in assay [10]; 0% in assay [11]; 0% in assay [12]. The “%Inh” value in assay [13] is recorded as 0%; in [14], 14%; in assay [15] it was 4%; in assay [16], 24%; in assay [17] (setting [21]), 12%; in assay [18] it was 0%. The “%Inh” value in assay [19] and in [20] was 0% in each case.

On to `CCCCc1nn2ncccc2c1-c1ccnc(NC2CC2)n1` [GW684374], for which the “%Inh” value in assay [1] is 0%; in assay [2], 0%; in assay [3] it was 20%; in assay [4], 0%; in assay [5] it was 0%; in assay [6] it was 0%. Also, the “%Inh” value in assay [7], in assay [8], in [9], in assay [10], in [11] and in assay [12] was 0% throughout. Also, the “%Inh” value in [13] is listed as 0%; in assay [14], 7%; in [15], 3%; in assay [16] it was 13%; in [17] (setting [21]), 29%; in [18] it was 7%. The “%Inh” value in [19] and in assay [20] was 0% each time.

As for `COc1ccc(CSc2nnc(-c3ccc4c(c3)CCO4)o2)cc1`, the “%Inh” value in [1] was determined as 0%; in assay [2], 0%; in assay [3] it was 5%; in assay [4] it was 0%; in assay [5], 0%; in assay [6], 0%. Further, the “%Inh” value is 0% in assay [7]; 0% in [8]; 26% in assay [9]; 0% in assay [10]; 0% in [11]; 0% in assay [12]. Also, the “%Inh” value in assay [13] stood at 0%; in [14] it was 11%; in assay [15], 0%; in assay [16], 0%; in assay [17] (setting [21]), 0%; in assay [18], 0%. Also, the “%Inh” value in assay [19] and in assay [20] was 0% each time.

For the compound `FC(F)(F)c1ccccc1-c1cc(-c2c[nH]nc2-c2ccccn2)ccn1` [GW679396], the “%Inh” value in assay [1] was 0%; in [2], 0%; in assay [3] it was 20%; in assay [4], 0%; in assay [5], 0%; in [6], 29%. Also, the “%Inh” value in [7] is recorded as 7%; in assay [8], 25%; in assay [9], 0%; in assay [10], 4%; in assay [11], 0%; in assay [12], 0%. Moreover, the “%Inh” value came to 0% in assay [13]; 18% in assay [14]; 1% in assay [15]; 14% in assay [16]; 0% in [17] (1 µM); 10% in assay [18]. The “%Inh” value is 0% in [19] and 7% in [20].

In the case of `Cc1cccc2c(-c3ccncn3)c(-c3ccc(F)cc3)nn12` [GW515532], the “%Inh” value is reported as 0% in assay [1]; 14% in assay [2]; 0% in [3]; 0% in assay [4]; 27% in assay [5]; 0% in assay [6]. In addition, the “%Inh” value in [7], in assay [8], in assay [9], in assay [10], in assay [11] and in assay [12] was 0% each time. The “%Inh” value is recorded as 0% in assay [13]; 0% in [14]; 0% in assay [15]; 17% in [16]; 0% in assay [17] (setting [21]); 23% in [18]. The “%Inh” value in assay [19] came to 14%; in assay [20], 0%.

As to `Cc1ccccc1Cn1ccn2c(=O)cc(N3CCOCC3)nc12` [GSK2269905], the “%Inh” value in [1], in [2], in assay [3], in assay [4], in [5] and in assay [6] was 0% throughout. In addition, the “%Inh” value in assay [7] is on record as 12%; in [8], 23%; in [9], 0%; in assay [10] it was 0%; in assay [11] it was 0%; in assay [12], 0%. Also, the “%Inh” value in [13] turned out to be 0%; in assay [14], 0%; in [15], 16%; in [16] it was 15%; in assay [17] (setting [21]) it was 0%; in assay [18], 0%. Also, the “%Inh” value in assay [19] and in assay [20] was 0% each time.

`CNC(=O)c1ccc(C)c(-n2c(C)cc(OCc3ccc(F)cc3F)c(Br)c2=O)c1`: the “%Inh” value in [1] stood at 0%; in assay [2] it was 6%; in assay [3], 3%; in assay [4], 0%; in assay [5], 0%; in assay [6] it was 1%. In addition, the “%Inh” value in assay [7] worked out at 0%; in assay [8], 14%; in assay [9], 0%; in assay [10], 12%; in assay [11], 0%; in assay [12], 0%. The “%Inh” value in assay [13] was 0%; in assay [14], 0%; in [15], 1%; in assay [16] it was 13%; in assay [17] (setting [21]) it was 0%; in assay [18] it was 0%. Also, the “%Inh” value in assay [19] came out at 1%; in assay [20], 0%.

With `Nc1nccc(-c2c(-c3ccc(F)cc3)ncn2C2CCN(Cc3ccccc3)CC2)n1` [SB-219980], the “%Inh” value in assay [1] is reported as 0%; in assay [2], 0%; in assay [3], 0%; in assay [4], 33%; in [5] it was 79%; in assay [6], 29%. In addition, the “%Inh” value in [7] is on record as 0%; in assay [8] it was 0%; in [9] it was 0%; in assay [10], 7%; in assay [11] it was 31%; in assay [12], 0%. Further, the “%Inh” value in assay [13] is given as 10%; in [14], 0%; in assay [15] it was 0%; in [16], 0%; in [17] (setting [21]), 7%; in assay [18], 12%. For the same compound, the “%Inh” value was 1% in assay [19] and 0% in [20].

(Values after publication PMC5540273 (PLoS ONE, 2017).)
